Assay outcomes as filed in PubChem BioAssay.
In the library only some 22% were active in any assay of this set; here they are far more common.
Pf growth 96h: P. falciparum growth inhibition at 96 hours | P. falciparum luciferase reporter growth, 96 h | Potency, µM (doses to about 28.7 µM), most hits filed as inhibitors | actives 6.9% (n = 320,000) | AID 504834
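Readout is luminescence from an integrated firefly luciferase in P. falciparum. Red cells, 2% hematocrit and 0.05% parasitemia final, were cultured with compound through two parasite generations (96 hours) at 37 C, 5% CO2.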
Pf growth 48h: inhibits P. falciparum growth in the first generation, 48 h; Potency, µM (top dose mostly 28.7 µM), most hits filed as inhibitors; P. falciparum luciferase growth in erythrocytes, 48 h; actives 5.9% (n = 310,000)
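Cell-based growth assay: transgenic P. falciparum expressing firefly luciferase, cultured in red cells within RPMI 1640 containing 0.5% w/v Albumax, 24 mM bicarbonate and gentamycin. A drop in luciferase activity indicates inhibition.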
LmPK inh: LmPK (Leishmania mexicana) enzyme inhibition; purified LmPK, Kinase-Glo ATP luminescence, 1 h; Potency, µM (series often up to 57.5 µM), actives largely listed as inhibitors; actives 0.37% (n = 290,000)
Target sequence (Q27686 whole entry, looked up): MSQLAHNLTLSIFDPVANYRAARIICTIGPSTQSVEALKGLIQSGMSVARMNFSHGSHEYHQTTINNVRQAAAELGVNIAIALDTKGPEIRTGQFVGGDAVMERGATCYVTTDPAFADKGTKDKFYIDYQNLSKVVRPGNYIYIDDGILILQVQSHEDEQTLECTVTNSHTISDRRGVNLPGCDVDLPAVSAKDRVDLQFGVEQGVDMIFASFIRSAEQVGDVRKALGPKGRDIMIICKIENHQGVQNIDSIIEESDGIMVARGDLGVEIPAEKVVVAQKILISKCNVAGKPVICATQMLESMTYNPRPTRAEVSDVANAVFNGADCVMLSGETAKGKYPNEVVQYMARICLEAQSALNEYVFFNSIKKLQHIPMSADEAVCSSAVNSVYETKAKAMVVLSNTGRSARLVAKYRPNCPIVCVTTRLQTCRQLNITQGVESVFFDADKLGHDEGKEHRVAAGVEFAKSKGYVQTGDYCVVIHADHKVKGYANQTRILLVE
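ATP generated from ADP (0.1 mM) and PEP (0.5 mM) by 0.1 nM LmPK over 1 h at room temperature (pH 7.2 imidazole buffer) was detected by coupled luciferase luminescence. Values were normalized to uninhibited and no-enzyme wells.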
Shiga inhibitor: Shiga toxin inhibition. Vero cells, Shiga toxin protein synthesis inhibition reporter. inhibition, % at 38.7 µM. actives 9.2% (n = 290,000); in the data active = inhibition mostly above about 28%, no sharp cut-off; inactive = mostly below about 43%
CHX counter: counter-screen hit for Shiga toxin inhibitors, cycloheximide. cell reporter, cycloheximide protein synthesis inhibition counterscreen. max response, %. actives 12% (n = 300,000). AID 2314; in the data active = max response mostly above about 13%, no sharp cut-off; inactive = mostly below about 14%; also: read at 38.3 µM for the half of the compounds with a filed dose
Numbers stand for hits; n = inactive; u = inconclusive; x = not tested or not shown; [ ] = dose if it differs, or a comment. Unless noted, calls follow the shape of the dose curve; as a rule, active = well fitted inhibition curve with a large enough effect; inconclusive = small, poorly fitted or top-dose-only effect, or another doubt; inactive = no such curve, though single readings can be large or run the other way.

SMILES | Pf growth 96h | Pf growth 48h | LmPK inh | Shiga inhibitor | CHX counter
CC(C)CNc1oc(-c2ccc(F)cc2)nc1C#N | n | n | n | 39.7 | 16.3
CC(C)C(=O)N1CCC(CN=Cc2c(O)n(C3CCCCC3)c(=O)n(C3CCCCC3)c2=O)CC1 | n | 1.47µM | n | n | n
Cc1cc(NC(=O)Nc2ccccc2[N+](=O)[O-])n(C)n1 | n | n | n | n | n
Cc1cc2ncn(C3CC(=O)N(Cc4ccc(N5CCCC5=O)cc4)C3=O)c2cc1C (stereo not given) | 8.3µM | n | n | n | n
O=C(COC(=O)c1c2c(nc3ccccc13)CCCC2)c1cccs1 | u | u | n | n | 23
CCN(CC)C(=O)Oc1ccnc2cc(Cl)ccc12 | n | n | n | n | n
Cc1ccc(S(=O)(=O)CC(=O)N2CC(C)OC(C)C2)cc1 (stereo not given) | n | n | n | n | n
COc1ccc(-n2cnc3cc(NCc4cccs4)ccc32)cc1 | n | u | n | 100 | 51
Cc1ccccc1NC(=O)c1sc(Cl)nc1C | u | n | n | n | n
c1ccc(-c2cc(-c3ccc(N4CCOCC4)cc3)nc3ccccc23)cc1 | 13µM | u | n | n | 14
COc1ccc(CCN2C(=O)NC(NS(=O)(=O)c3ccccc3)(C(F)(F)F)C2=O)cc1OC (stereo not given) | u | n | n | n | n
O=C(Nc1nccs1)c1sc2cc(Cl)ccc2c1Cl | n | n | n | 63 | 39
COc1ccc(NC(=O)C2CCCN2c2ccc(OC)c(OC)c2)cc1OC (stereo not given) | n | 10µM | n | n | n
O=C(CC(=O)Nc1ccccc1F)Nc1ccccc1F | u | n[0.00184 µM] | n | n | n
C=CCn1c(=O)c2c(nc3n2CCCN3CCc2ccc(OC)c(OC)c2)n(C)c1=O | n | n | n | n | n
CCNC(=S)NNC(=O)c1cc(-c2cccc(OC)c2)nc2ccccc12 | n | n | n | n | 71
CC(=O)O[C@]1(C(C)=O)CC[C@H]2[C@@H]3C=CC4=CC(=O)C=C[C@]4(C)[C@H]3CC[C@@]21C | 4.65µM | 11.7µM | n | n | n
O=C(NCc1ccco1)C(=O)NCC1OCCCN1S(=O)(=O)c1ccccc1 (stereo not given) | n | n | n | n | n
CCOC(=O)c1c(S(=O)(=O)NCC(=O)Nc2ccccc2OC)c(C)n(C)c1C | n | n | n | n | n
Cc1nc(/C(N)=N/OC(=O)c2ccccc2Cl)c(C(F)(F)F)o1 | n | n | 12.6µM | 91.3 | 52.5
Cc1cc(-n2cnnn2)cc(C)c1S(=O)(=O)NCCOc1ccccc1 | n | n | n | n | n
O=C(Nc1nccs1)c1ccc(Cl)s1 | n | x | n | n | 19.5
O=C(Nc1ccc(F)cc1)c1ccc2[nH]c(=O)c(=O)[nH]c2c1 | n | n | n | n | n
Cc1ccc(-c2nc(CS(=O)(=O)CC(=O)NC3CCCCCC3)c(C)o2)cc1 | n | n | n | n | n
COc1ccccc1C(=O)NNC(=O)c1ccccc1F | n | n | n | 57.8 | 47.2
SMILES | Pf growth 96h | Pf growth 48h | LmPK inh | Shiga inhibitor | CHX counter
CCOC(=O)N1CCN(C(=O)c2ccc3ccccc3c2)CC1 | n | n | n | n | n
C=C(C)[C@H]1CC=C(CO)CC1 | x | x | x | n | n
Cc1cc(OCC(=O)Nc2ccncc2)ccc1Cl | u | n | n | n | n
Cc1cccc(NC(=O)CSc2nnc(-c3cc(C)[nH]n3)n2N)c1 | u | n | n | n | n
CN(C)C(=O)Oc1ccc2ccccc2c1Cl | n | x | n | n | 30.3
Cc1ccc(CNC(=O)CNC(=O)c2ccc(Br)o2)cc1 | n | n | n | n | n
O=C(COc1ccc(S(=O)(=O)NC2CCCCC2)cc1)N1CCN(c2cccc(Cl)c2)CC1 | x | u | n | n | n
Cc1ccc(NCc2ccc(C)s2)cc1 | n | n | n | 66 | 37
COCC1CCN(C(=O)c2cc(COc3ccc(F)cc3F)on2)C1 (stereo not given) | n | n | n | n | 20
Cc1ccnc(NC(=O)c2sc3ccccc3c2Cl)c1 | n | n | n | 89 | 42
COc1ccc(NC(=O)c2ccc(-c3ccc(C)c4ccccc34)o2)cc1 | n | n | n | n | n
CCn1c(SCC(=O)N(C)CC(=O)Nc2cccc(OC)c2)nnc1-c1ccco1 | n | n | x | x | x
CCNC(=O)CP(=O)(c1ccccc1)c1ccccc1 | 8.28µM | n | n | n | n
C=CCn1c(N)cc(=O)nc1SC(C)C(=O)Nc1ccc(C(=O)OCC)cc1 (stereo not given) | n | 4.15µM | n | n | n
O=C(CCN1CCCC1=O)NC1CCCc2c1cnn2-c1ccc(F)cc1F (stereo not given) | n | n | n | n | 15
Cc1ccccc1C(=O)NNC(=O)c1ccoc1C | n | n | n | n | n
O=C(c1nc2ccccn2c1CNCCCn1cccn1)N1CCCC1 | 13µM | n | n | n | n
C/C(=N\NC(=O)c1ccncc1)c1cccnc1 | n | n | n | n | n
O=S(=O)(c1ccc(Cl)cc1)c1cnc2ccccc2n1 | 10µM | u | n | n | n
Fc1cccc2sc(Nc3nc4ccccc4s3)nc12 | n | n | n | 69.2 | 55.7
COc1cccc(CN(C)C(=O)C2CCN(S(=O)(=O)c3ccc(C)cc3)CC2)c1OC | 11.7µM | 13.1µM | x | x | x
C=CCn1c(SCC(=O)NCC2CCCO2)nnc1-c1ccccc1 (stereo not given) | n | n | n | n | n
Cc1occc1C(=O)NNC(=O)c1ccccc1Br | n | n | n | 28 | n
COc1ccc(OCC(=O)Nc2c(C(=O)N(CCN(C)C)Cc3ccco3)oc3ccccc23)cc1 | 10.4µM | u | n | n | n
Cc1c(Br)c([N+](=O)[O-])nn1C(C)C(=O)N1CCc2ccccc2C1 (stereo not given) | n | n | n | 30 | 27
SMILES | Pf growth 96h | Pf growth 48h | LmPK inh | Shiga inhibitor | CHX counter
COc1ccc(OC)c2sc(NC(=O)c3ccc(Cl)s3)nc12 | n | x | n | n | n
O=S1(=O)C2CC3C=CC2(O3)C(O)C(Cc2ccccc2)N1Cc1cccc(C(F)(F)F)c1 (stereo not given) | x | x | x | n | n
c1ccc(-n2cnc3cc(NCc4cccs4)ccc32)cc1 | n | n | n | 77 | 88
CCCn1nnnc1SCC(=O)c1ccc2c(c1)OCCO2 | n | n | n | 74 | 36
COc1ccc(OC)c(S(=O)(=O)NCc2cc(-c3ccccc3)no2)c1 | u | n | n | n | n
COc1ccc(C(=O)NCCCc2nc3ccccc3n2Cc2ccccc2C)cc1OC | 9.3µM | u | n | n | n
COc1ccc(CN(C)CC(=O)Nc2cccc(S(=O)(=O)N(C)c3ccccc3)c2)c(OC)c1 | 14.7µM | u | x | x | x
Cc1ccc(S(=O)(=O)CCC(=O)Nc2cccc(C)c2)cc1 | n | n | n | n | n
CN(C)/C=N/NC(=O)c1ccccc1Cl | n | n | n | n | n
O=C(C1CC1)N(CCN(C(=O)C1CC1)c1ccccc1)c1ccccc1 | n | 0.0026µM | n | n | n
COc1ccc(C(=O)/C(=C/O)N=Nc2ccc(F)cc2)cc1 | u | n | n | 76.4 | 58.2
CCCCN(C(=O)CC1CCCC1)c1c(N)n(CC(C)C)c(=O)[nH]c1=O | n | n | x | x | x
